This note sets out measurements from PubChem BioAssay.

Test [1] can be described thus: antimalarial activity against Dd2 strain (AID 2302;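 active means growth inhibition above 50% at the single 2 µM test dose, taken to imply half-maximal potency below 2 µM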;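 further: 0% = DMSO untreated growth and 100% = chloroquine plus artemisinin killed control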). To be noted: P. falciparum Dd2 in RBCs, LDH growth readout, 72 h; at 2 µM; stronger effect = higher value.
A short description of test [2]: HepG2 cytotoxicity, primary screen, cytotoxicity control for P. falciparum antimalarial project, cell-based, ATP luminescence (AID 2303;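 active means inhibition above 50%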;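 further: 0% = DMSO wells and 100% = digitonin-killed cells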). To be noted: HepG2 viability, 24-48 h, at 10 µM, stronger effect = higher value.
For test [3], the target named is L-lactate dehydrogenase (Plasmodium falciparum (isolate CDC / Honduras)) (UniProt Q27743). Description: PfLDH activity inhibition – cell lysate, 3D7 strain, counter-screen for P. falciparum growth inhibition project (AID 2304).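 Further: 0% = vehicle and 100% = reference inhibitor.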 To be noted: P. falciparum 3D7 crude extract, LDH APAD/NBT absorbance; at 2 µM; stronger effect = higher value. For orientation: The purpose of a counterscreen is to sort out artefacts and off-target activity.

Test [4] in a line: inhibition of 3D7 malaria parasite growth – strain 3D7 (AID 2306).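 Further: 0% = DMSO wells and 100% = chloroquine plus artemisinin control wells.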 As to conditions: P. falciparum 3D7 erythrocytic growth, LDH absorbance, 72 h; at 2 µM; stronger effect = higher value.
Test [5] concerns the target Calcium-dependent protein kinase 1 (Plasmodium falciparum (isolate 3D7)) (UniProt P62344). The test is described as follows: PfCDPK1 kinase inhibitors, biochemical, TCAMS library (AID 1159585; cut-off not given, nearly all actives have IC50 up to about 0.98 µM;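 further: inhibitors leave more ATP so luminescence rises with inhibition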). As to conditions: recombinant PfCDPK1, Kinase-Glo ATP depletion luminescence. Background: In Kinase-Glo more light means more ATP remaining.
The target in test [6] is Plasmodium falciparum protein kinase 6 (PK6, PF3D7_1337100) (UniProt Q8IDW1). The test is described as follows: PfPK6 kinase inhibitors, biochemical, TCAMS library (AID 1159586). As to conditions: recombinant PfPK6, Kinase-Glo ATP depletion luminescence.
Test [7] has as its target Protein kinase 7 (PK7), Plasmodium falciparum 3D7 (PF3D7_0213400) (UniProt Q7YTF7). The test is described as follows: inhibition of Plasmodium PK7 catalytic activity – biochemical, TCAMS antimalarial set, Kinase-Glo luminescence (AID 1159587). To be noted: recombinant PfPK7, Kinase-Glo ATP depletion luminescence.
The target of test [8] is Calcium-dependent protein kinase 4 (Plasmodium falciparum (isolate 3D7)) (UniProt Q8IBS5). Description: PfCDPK4 kinase inhibitors, biochemical, TCAMS library (AID 1159588; cut-off not given, nearly all actives have IC50 up to about 0.91 µM). As to conditions: recombinant PfCDPK4, Kinase-Glo ATP depletion luminescence.

SMILES strings stand for the structures. Values without a mark were called inactive. For some of these results: Potency and affinity values are given separately. Activity calls are given as the source filed them. Unless noted, how the calls were made is not given here.

Protein kinase 7 (PK7), Plasmodium falciparum 3D7 (PF3D7_0213400), sequence (Q7YTF7 1-343): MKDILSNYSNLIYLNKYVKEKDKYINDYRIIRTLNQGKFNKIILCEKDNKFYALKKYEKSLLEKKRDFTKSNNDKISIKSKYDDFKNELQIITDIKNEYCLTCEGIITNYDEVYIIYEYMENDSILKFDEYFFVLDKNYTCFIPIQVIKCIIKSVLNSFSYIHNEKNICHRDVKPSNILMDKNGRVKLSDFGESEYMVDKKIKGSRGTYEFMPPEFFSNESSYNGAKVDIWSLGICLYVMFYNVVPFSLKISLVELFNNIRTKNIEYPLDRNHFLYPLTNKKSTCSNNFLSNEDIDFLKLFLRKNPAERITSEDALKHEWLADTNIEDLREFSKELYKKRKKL
Calcium-dependent protein kinase 4 (Plasmodium falciparum (isolate 3D7)), sequence (Q8IBS5 whole entry, looked up): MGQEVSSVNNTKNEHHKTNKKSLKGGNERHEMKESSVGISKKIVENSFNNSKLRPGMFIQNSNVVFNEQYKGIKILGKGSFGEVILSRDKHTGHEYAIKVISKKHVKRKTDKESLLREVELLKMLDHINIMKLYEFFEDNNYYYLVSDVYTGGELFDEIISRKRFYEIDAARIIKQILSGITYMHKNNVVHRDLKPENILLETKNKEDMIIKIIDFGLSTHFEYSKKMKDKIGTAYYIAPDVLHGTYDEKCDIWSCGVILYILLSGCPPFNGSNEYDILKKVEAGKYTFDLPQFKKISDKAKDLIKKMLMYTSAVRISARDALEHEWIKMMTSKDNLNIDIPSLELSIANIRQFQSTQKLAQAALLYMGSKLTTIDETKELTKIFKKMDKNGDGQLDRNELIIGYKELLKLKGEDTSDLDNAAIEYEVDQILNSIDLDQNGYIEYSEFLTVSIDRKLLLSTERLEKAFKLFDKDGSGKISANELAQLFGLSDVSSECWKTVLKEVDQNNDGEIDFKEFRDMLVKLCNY
Calcium-dependent protein kinase 1 (Plasmodium falciparum (isolate 3D7)), sequence (P62344 whole entry, looked up): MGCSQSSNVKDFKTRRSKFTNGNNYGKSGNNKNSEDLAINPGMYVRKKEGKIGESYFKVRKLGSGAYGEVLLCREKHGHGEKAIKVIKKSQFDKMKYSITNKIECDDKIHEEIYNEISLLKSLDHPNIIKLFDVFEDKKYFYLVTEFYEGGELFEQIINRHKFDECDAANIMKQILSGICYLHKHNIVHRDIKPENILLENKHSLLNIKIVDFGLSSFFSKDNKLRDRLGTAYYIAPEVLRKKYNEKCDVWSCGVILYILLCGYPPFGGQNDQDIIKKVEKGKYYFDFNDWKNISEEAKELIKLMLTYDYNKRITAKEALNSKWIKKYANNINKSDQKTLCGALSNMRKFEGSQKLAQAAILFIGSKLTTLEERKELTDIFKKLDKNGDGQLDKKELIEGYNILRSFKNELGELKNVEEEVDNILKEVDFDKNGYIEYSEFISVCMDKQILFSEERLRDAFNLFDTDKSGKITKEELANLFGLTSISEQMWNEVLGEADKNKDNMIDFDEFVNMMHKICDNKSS
Plasmodium falciparum protein kinase 6 (PK6, PF3D7_1337100), sequence (Q8IDW1 1-305): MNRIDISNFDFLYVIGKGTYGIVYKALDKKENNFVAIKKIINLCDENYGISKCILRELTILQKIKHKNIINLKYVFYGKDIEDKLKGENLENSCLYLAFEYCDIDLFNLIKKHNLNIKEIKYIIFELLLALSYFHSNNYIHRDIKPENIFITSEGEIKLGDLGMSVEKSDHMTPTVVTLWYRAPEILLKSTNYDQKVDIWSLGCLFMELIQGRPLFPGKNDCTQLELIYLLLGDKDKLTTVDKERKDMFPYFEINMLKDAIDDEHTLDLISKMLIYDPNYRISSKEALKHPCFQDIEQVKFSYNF
L-lactate dehydrogenase (Plasmodium falciparum (isolate CDC / Honduras)), sequence (Q27743 whole entry, looked up): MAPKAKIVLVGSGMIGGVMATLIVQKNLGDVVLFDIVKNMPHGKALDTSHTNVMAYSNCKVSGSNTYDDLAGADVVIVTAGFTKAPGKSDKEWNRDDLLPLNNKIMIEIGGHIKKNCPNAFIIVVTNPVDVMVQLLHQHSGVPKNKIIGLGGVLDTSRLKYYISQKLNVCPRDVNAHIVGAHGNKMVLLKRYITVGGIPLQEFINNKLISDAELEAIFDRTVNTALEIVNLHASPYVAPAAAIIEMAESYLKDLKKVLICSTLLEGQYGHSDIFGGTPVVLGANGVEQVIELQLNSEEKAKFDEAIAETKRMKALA

As a reminder, the inhibition is the relative decrease from the control value, in per cent. `O=C(Nc1ccc(F)c(Cl)c1)c1cc([N+](=O)[O-])cc2cn[nH]c12`: the growth inhibition in test [1] is 67% (active); in test [4], 100% (active). Besides, the inhibition in test [2] is 32%; in test [3] it was -4%. Also, the outcome in test [5], in test [6], in test [7] and in test [8] was inactive.

With `CC1(C)Cc2c([nH]c3ccccc23)C(CCCCCCCCC2=NC(C)(C)Cc3c2[nH]c2ccccc32)=N1`, the growth inhibition was 88% (active) in test [1] and 99% (active) in test [4]. Further, the inhibition is 100% (active) in test [2] and -1% in test [3]. Further, the result in test [5], in test [6], in test [7] and in test [8] was inactive.

In the case of `O=C(NC1CCN(Cc2ccccc2)CC1)c1ccc(-c2nc3cc(Cl)c(F)cc3[nH]2)s1`, the growth inhibition is 99% (active) in test [1] and 101% (active) in test [4]. Besides, the inhibition in test [2] was 28%; in test [3], 3%. For the same molecule, the result in test [5], in test [6], in test [7] and in test [8] was inactive.

Consider `Cc1cccc(C(=O)NC(NC(=S)Nc2ccc([N+](=O)[O-])cc2)C(Cl)(Cl)Cl)c1` (stereo not given), for which the growth inhibition is 66% (active) in test [1] and 96% (active) in test [4]. Moreover, the inhibition in test [2] is 14%; in test [3], -2%. Moreover, the result in test [5], in test [6], in test [7] and in test [8] was inactive.

Regarding `Cc1ccc(C)c(Cn2ccc3nc(Cl)nc(Cl)c32)c1`, the growth inhibition in test [1] was 68% (active); in test [4], 95% (active). For the same molecule, the inhibition is -10% in test [2] and -2% in test [3]. Further, the result in test [5], in test [6], in test [7] and in test [8] was inactive.

Regarding `COc1ccc2nccc([C@@H](O)CN3CCC(NC(=O)c4cc5c(F)cc(F)cc5[nH]4)CC3)c2n1`, the results for the growth inhibition in test [1] and in test [4] were 74% (active) and 101% (active), respectively. The inhibition in test [2] is 32%; in test [3] it was -3%. For the same molecule, the outcome in test [5], in test [6], in test [7] and in test [8] was inactive.

Turning to `CC1(C)N=C(NC(=O)c2cc([N+](=O)[O-])cc([N+](=O)[O-])c2)N=C(N)N1OCc1cccc2ccccc12`, the growth inhibition was 20% in test [1] and 94% (active) in test [4]. Moreover, the inhibition in test [2] was 66% (active); in test [3], -6%. Also, the outcome in test [5], in test [6], in test [7] and in test [8] was inactive.

As for `c1ccc(Oc2ccc(Nc3ccnc4cc(-c5ccc(CN6CCCCC6)o5)ccc34)cc2)nc1`, the growth inhibition in test [1] was 100% (active); in test [4], 101% (active). Also, the inhibition in test [2] is 18%; in test [3] it was -4%. In addition, the result in test [5], in test [6], in test [7] and in test [8] was inactive.

As to `Cc1cc(C)c(C)c(OCCCON2C(N)=NC(N)=NC2(C)C)c1C`, the growth inhibition in test [1] was 95% (active); in test [4], 94% (active). Moreover, the inhibition in test [2] is 64% (active); in test [3] it was -4%. Further, the outcome in test [5], in test [6], in test [7] and in test [8] was inactive.

As for `CC(C)N1CCC(NC(=O)N2CCCN(c3ncnc4cc(-c5ccccc5)sc34)CC2)CC1`, the growth inhibition is 11% in test [1] and 87% (active) in test [4]. Also, the inhibition in test [2] is 31%; in test [3], -4%. For the same molecule, the outcome in test [5], in test [6], in test [7] and in test [8] was inactive.

As for `Cc1c(-c2cccc(NC(=O)C(C)(C)Oc3ccc(Cl)cc3)c2)nc2ncccn12`, the growth inhibition in test [1] was 95% (active); in test [4], 98% (active). Also, the inhibition in test [2] is 0%; in test [3], -3%. Also, the outcome in test [5], in test [6], in test [7] and in test [8] was inactive.

`O=[N+]([O-])c1cccc(CNCC2CCN(Cc3ccc(C(F)(F)F)cc3)CC2)c1`: the growth inhibition in test [1] was 23%; in test [4], 101% (active). The inhibition is 7% in test [2] and 2% in test [3]. Moreover, the result in test [5], in test [6], in test [7] and in test [8] was inactive.

As for `N#Cc1ccc(C(=O)Nc2ccc(Cl)c(N3CCN(CCc4ccccc4)CC3)c2)cc1`, the growth inhibition in test [1] is 35%; in test [4], 90% (active). Also, the inhibition in test [2] and in test [3] was 5% each time. In addition, the result in test [5], in test [6], in test [7] and in test [8] was inactive.

On to `Oc1ccccc1CN1CCCC(COC(c2ccc(F)cc2)c2ccc(F)cc2)C1` (stereo not given), for which the growth inhibition in test [1] was 98% (active); in test [4], 97% (active). Moreover, the inhibition is 19% in test [2] and 1% in test [3]. The result in test [5], in test [6], in test [7] and in test [8] was inactive.

`CC(C)CCCC(C)(C)NC[C@@H](O)[C@H](Cc1ccccc1)NC(=O)c1cc(NC(C)C)cc(N2CCCCS2(=O)=O)c1`: the growth inhibition in test [1] and in test [4] was 98% (active) each time. Moreover, the inhibition is 2% in test [2] and -1% in test [3]. Besides, the result in test [5], in test [6], in test [7] and in test [8] was inactive.

`Fc1cccc(Nc2nc(NCCc3ccc(Cl)cc3)nc(Nc3cccc(F)c3)n2)c1`: the growth inhibition in test [1] is 30%; in test [4] it was 93% (active). Moreover, the inhibition in test [2] is -3%; in test [3], 6%. The result in test [5], in test [6], in test [7] and in test [8] was inactive.

Take `N[C@@H](Cc1cc(I)c(Oc2ccc(O)c(C(=O)O)c2)c(I)c1)C(=O)O`: the growth inhibition is 21% in test [1] and 97% (active) in test [4]. The inhibition was 57% (active) in test [2] and -1% in test [3]. Besides, the result in test [5], in test [6], in test [7] and in test [8] was inactive.

As to `COc1cc(C(=O)N2COCC(CCCN3CCC(N4CCCC4)CC3)(c3ccc(Cl)c(Cl)c3)C2)cc(OC)c1OC` (stereo not given), the results for the growth inhibition in test [1] and in test [4] were 70% (active) and 95% (active), respectively. In addition, the inhibition in test [2] was 5%; in test [3], -1%. The outcome in test [5], in test [6], in test [7] and in test [8] was inactive.

As to `COc1cc(-n2cnc3cc(-c4ccc([N+](=O)[O-])cc4)sc3c2=O)ccc1OCCN1CCCC1`, the growth inhibition in test [1] was 79% (active); in test [4], 97% (active). The inhibition in test [2] was 44%; in test [3], -4%. Further, the outcome in test [5], in test [6], in test [7] and in test [8] was inactive.

On to `COc1ccc2c(=O)c(C3CCC(c4ccc(Cl)cc4)CC3)c(C)[nH]c2c1` (stereo not given), for which the growth inhibition in test [1] is 84% (active); in test [4], 97% (active). For the same molecule, the inhibition was 2% in test [2] and 1% in test [3]. Besides, the outcome in test [5], in test [6], in test [7] and in test [8] was inactive.
